Laboratory results from PubChem BioAssay (NCATS).
Inconclusive results are not listed. Entries that show only a call come without a potency. Calls of active or inactive are those of the source. Calls come from the whole dose curve; as a rule, active = well fitted curve in the direction sought with a large enough effect; inconclusive = small, poorly fitted or top-dose-only effect, or another doubt; inactive = no such curve, though single readings can be large; an effect the other way counts as inactive or inconclusive.

Key:
[1] = qHTS to identify inhibitors of the type 1 interferon - major histocompatibility complex class I in skeletal muscle: primary screen against the NCATS LOPAC collection (AID 1347405);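 note: human myoblasts with HiBiT tag on endogenous HLA-B stimulated by IFN-beta; lytic HiBiT luminescence reporting HLA-B protein level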; note: potency is the fitted concentration of half-maximal effect
How it was run: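 IFN-beta-stimulated (4 ng/ml) HLA-B HiBiT knock-in myoblasts, compound-treated 24 hrs up to 46 uM final; signal via LgBiT complementation and furimazine luminescence.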

[2] = qHTS for inhibitors of adenylyl cyclases using a fission yeast platform: a pilot screen against the NCATS LOPAC library (AID 1347410)
How it was run: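 Growth medium went into the plates first, then compounds were pinned (final up to 57 µM), then CHP2027 yeast were added. Plates were incubated overnight (18 h) at 30C in the dark, and GFP was measured by laser scanning cytometry.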

[3] = Validation qHTS assay for inhibitors of Activation Induced Cytidine Deaminase (AID): UDG Counterscreen signal (AID 1347427); note: potency is the fitted concentration of half-maximal effect
How it was run: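 Fluorescence at 560 nm excitation, 665 nm emission reports UDG signal after 250 mM NaOH (2x) addition and 30 min. Enzymes (AID 1 uM, UDG 2 U/mL, at 4/3x) preincubated 10 min with compound, then 4 h with 4x 250 nM DJC20/DJC23 substrate at room temperature.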

| Structure (SMILES) | Potency [1] | outcome [2] | Potency [3] |
| --- | --- | --- | --- |
| COc1ccc(NC(=O)/C=C/c2ccc(Cl)cc2)cc1 | inactive | inactive | inactive |
| Clc1ccc(N2CCN(Cc3c[nH]c4ncccc34)CC2)cc1 | inactive | inactive | inactive |
| CC(=O)N[C@H](C(=O)O)C(C)(C)SN=O | inactive | inactive | inactive |
| O=C(CCCCCN1CCN(c2ccccc2-c2ccccc2)CC1)NC1CCCc2ccccc21 (configuration not stated) | inactive | inactive | inactive |
| CCCN(CC1CC1)c1nc(C)nc(Nc2c(Cl)cc(Cl)cc2Cl)c1Cl | inactive | inactive | inactive |
| Cc1cc(NC(=O)Nc2ccc3c(ccn3C)c2)sn1 | inactive | inactive | inactive |
| Oc1ccccc1O | inactive | inactive | inactive |
| CC1OC1P(=O)(O)O (configuration not stated) | inactive | inactive | inactive |
| O=Nc1ccc2oc(=O)ccc2c1 | inactive | inactive | inactive |
| Nc1nc(Cl)nc2c1ncn2[C@@H]1O[C@H](COP(=O)(O)OP(=O)(O)OP(=O)(O)O)[C@@H](O)[C@H]1O | inactive | inactive | inactive |
| N.N.N.N.N.N.N.N.N.N.N.N.N.N.O.O.[Ru+4].[Ru+5].[Ru+5] | inactive | inactive | 39.8 µM (active) |
| OCC1O[C@H](O)C(Cl)C(O)C1O (some centres not stated) | inactive | inactive | inactive |
| Oc1cc2c(cc1O)CN(C(=S)NCCc1ccc(Cl)cc1)CCC2 | inactive | inactive | inactive |
| Cn1ncc(S(=O)(=O)Cc2ccccc2)c(Br)c1=O | inactive | inactive | inactive |
| C[C@@H](CN1CCC(Cc2ccccc2)CC1)[C@@H](O)c1ccc(O)cc1 | inactive | inactive | inactive |
| Nc1nc(Cl)nc2c1ncn2[C@@H]1O[C@H](CO)[C@@H](O)[C@H]1O | inactive | inactive | inactive |
| O=C(O)CC1CCCc2ccccc2C1O (configuration not stated) | inactive | inactive | inactive |
| NC[C@H]1O[C@@H](n2cnc3c(N)ncnc32)[C@H](O)[C@@H]1O | inactive | inactive | inactive |
| CCCCCCCCc1ccc(-c2ccc(C(=O)O)cc2)cc1 | inactive | inactive | inactive |
| CC(=O)/C=C1\C(=O)N(C)c2ccccc21 | 22.4 µM (active) | inactive | inactive |
| CCCCCCCC/C=C\CCCCCCCC(=O)NCCO | inactive | inactive | inactive |
| CSc1ccccc1N1CCN(CCCCCC(=O)NC2CCCc3ccccc32)CC1 (configuration not stated) | inactive | inactive | inactive |
| Cn1c(=O)c2[nH]c(-c3ccccc3)nc2n(C)c1=O | inactive | inactive | inactive |
| NCC1OC(O[C@H]2[C@H](O)[C@@H](OC3C(O)C(N)CC(N)C3OC3OC(CO)C(O)C(O)C3N)O[C@@H]2CO)C(N)C(O)C1O (some centres not stated) | inactive | inactive | inactive |
| O=P(O)(O)C(Cl)(Cl)P(=O)(O)O | inactive | inactive | inactive |
| CC(=O)SCC[N+](C)(C)C | inactive | inactive | inactive |
| CCCCC#Cc1nc(NC)c2ncn([C@@H]3O[C@H](CO)[C@@H](O)[C@H]3O)c2n1 | inactive | inactive | inactive |
| S=C(S)OC1CC2CC1C1CCCC21 (configuration not stated) | inactive | inactive | inactive |
| COc1cccc(OC)c1OCCNCC1COc2ccccc2O1 (configuration not stated) | inactive | inactive | inactive |
